# Experimental data from PubChem BioAssay AID1376 (SRMLSC, 2008).
# In all, about 220,000 compounds went through this assay and about 530 (0.24%) were called active. For the sample, actives were picked, then their nearest neighbours and some compounds at random. Measured potencies and affinities stand elsewhere. A number with no mark means an inactive call. Cut-off read from the data, not from the text of the source: active = inhibition above about 13%; inconclusive = no clear call, values can overlap the other calls; inactive = below that.
# Biological target: Bifunctional protein GlmU (Mycobacterium tuberculosis (strain ATCC 25618 / H37Rv)) (UniProt P9WMN3)
# Sequence (P9WMN3 whole entry, looked up): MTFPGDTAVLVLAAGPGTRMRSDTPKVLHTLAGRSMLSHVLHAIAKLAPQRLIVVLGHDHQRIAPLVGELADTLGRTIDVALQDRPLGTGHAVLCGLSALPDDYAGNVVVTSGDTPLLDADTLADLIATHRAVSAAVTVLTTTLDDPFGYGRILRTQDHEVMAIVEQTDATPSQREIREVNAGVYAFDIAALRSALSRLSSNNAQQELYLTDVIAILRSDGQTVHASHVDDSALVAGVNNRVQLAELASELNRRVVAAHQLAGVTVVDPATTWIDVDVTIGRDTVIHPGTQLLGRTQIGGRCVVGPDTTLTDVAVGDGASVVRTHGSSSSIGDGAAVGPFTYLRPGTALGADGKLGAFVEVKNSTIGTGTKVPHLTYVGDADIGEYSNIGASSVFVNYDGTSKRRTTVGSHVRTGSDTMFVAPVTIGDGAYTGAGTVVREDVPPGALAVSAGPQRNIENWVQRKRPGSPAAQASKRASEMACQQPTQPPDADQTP
# Experiment: inhibition of mycobacterial GlmU enzyme – biochemical, glucosamine-1-phosphate acetyltransferase (AID 1376);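 note: 0% = complete reaction with vehicle and 100% = reaction without substrate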
# Details: M. tuberculosis GlmU acetyltransferase enzyme assay; stronger effect = higher value;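 tested at 30 µM in the primary screen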
row,Structure (SMILES),inhibition
1,CCN(C(=O)c1nn(-c2ccc(OC)cc2)c(=O)c2c1c1ccccc1n2C)c1ccc(OC)cc1,-3.7%
2,CC(C)(C)NC(=S)Nc1ccc(Br)cc1,1.07%
3,Cc1cc(N)n(-c2ccc3ccccc3c2)n1,0.94%
4,COC(=O)Cc1ccc(NC(=S)NCCO)cc1,-2%
5,O=[N+]([O-])c1ccc(Cl)c2c1C1C=CCC1C(c1ccccn1)N2 (configuration not stated),3.42%
6,COc1cc2c(cc1NS(=O)(=O)N1CCCC1)oc1ccccc12,1.9%
7,CC(=O)c1ccc2c(c1)C1C(Cl)C(Sc3ccccc3[N+](=O)[O-])CC1C(C(=O)O)N2 (configuration not stated),13.1% (active)
8,COc1ccc(C(=O)OCC(=O)Nc2cc(S(=O)(=O)N3CCOCC3)ccc2N2CCCC2)cc1,0.15%
9,Cc1csc(SC(C)C(=O)Nc2ccc(S(=O)(=O)N3CCCC3)cc2)n1 (configuration not stated),-1.61%
10,Cc1ccc(-c2nc(C)sc2CC(=O)NCc2ccco2)cc1,14.4% (active)
11,O=c1cc(O)c2c(=O)n(-c3ccccc3)c3c(c2o1)CCCCC3,13% (active)
12,Cc1[nH]c(=O)[nH]c(=O)c1/C=N/NC(=O)[C@H](C)NC(=O)OC(C)(C)C,12.9% (active)
13,O=C(NCC1(N2CCCCC2)CCCCC1)c1ccc(S(=O)(=O)N2CCCC2)cc1,7.41%
14,COc1cccc(-c2nnc(SCCC(=O)O)n2C)c1,-2.35%
15,COc1ccc(C2CC(c3ccc(F)cc3)Nc3nc(N)nn32)cc1 (configuration not stated),20% (active)
16,COc1cc(OC)cc(C(=O)O/N=C(\N)c2ccccn2)c1,-3.71%
17,COc1ccc(NC(=O)c2ccccc2-c2ccccc2)c(C)c1,-1.21%
18,CC(C)CNC(C)C(=O)Nc1ccc(S(N)(=O)=O)cc1 (configuration not stated),-3.38%
19,N#Cc1c(N2CCCC2)nc(N)c2c(N)nc(N3CCCC3)cc12,-6.67%
20,COc1ccccc1C1=NN(C2=NN=C(N)Cc3ncnn32)C(O)(C(F)(F)F)C1 (configuration not stated),-7.53%
21,CN(C)c1ccc(/C=C2/C(=O)NC(=O)N(Cc3ccco3)C2=O)cc1,-4.04%
22,CC(=O)c1cccc(NC(=O)C2CCCC2)c1,1.98%
23,CCOc1ccc(/C=C2/SC(=O)NC2=S)cc1,-3.11%

row,Structure (SMILES),inhibition
1,Cc1cc(C)c2c(=O)n(CC(=O)Nc3cccc(Cl)c3C)sc2n1,3.9%
2,O=C(Nc1cccc(S(=O)(=O)N2CCOCC2)c1)c1ccc(Cl)c([N+](=O)[O-])c1,-7.13%
3,O=C(COC(=O)c1ccc(S(=O)(=O)N2CCCC2)cc1)Nc1ccc(N2CCOCC2)cc1,-1.26%
4,Cc1cc(N=NC(=O)c2ccccc2)ccc1O,1.4%
5,Cc1ccc(NC(=O)CSc2nnc(-c3ccco3)c(-c3ccco3)n2)cc1,6.2%
6,COc1ccc(/C=C/C(=O)OCC(=O)NC(=O)NC(C)(C)C)cc1,1.36%
7,CCc1ccc(C(=O)CN2CCSC2=N)cc1,-4.03%
8,O=C(CN(C(=O)c1cc2c(s1)CCC2)C1CCCC1)NCc1cccs1,5.33%
9,CC(C)NC(=O)c1ccccc1NC(=O)CS(=O)(=O)Cc1ccccc1,-2.67%
10,Cn1c(COc2ccccc2)nnc1SCC(=O)Nc1ccc(S(N)(=O)=O)cc1,1.92%
11,COc1ccc(N2CCN(c3ccc(N)cc3C#N)CC2)cc1,-1.62%
12,O=C(NCCCN1CCCCCC1)c1ccc2c(Cl)c3c(nc2c1)CCCC3,-1.55%
13,Cc1cccc2cc3c(NC(=O)CC(C)C)nn(C)c3nc12,0.35%
14,O=C/C(=C\Nc1ccccn1)c1nc2cc(Cl)ccc2o1,-1.58%
15,C=CCn1c(O)c(C=Nc2c(C)n(C)n(-c3ccccc3)c2=O)c(=O)[nH]c1=O,-2.53%
16,COc1ccc(Cl)cc1NC(=O)NC(C)c1ccncc1 (configuration not stated),13% (active)
17,CCc1cccc(NC(=O)CCS(=O)(=O)c2cccc3nonc23)c1,0.23%
18,CC(CCc1ccccc1)NC(=O)c1cccc([N+](=O)[O-])c1 (configuration not stated),13.1% (active)
19,COC(=O)c1ccc(S(=O)(=O)N2CCC(O)CC2)n1C,-2.92%
20,COc1ccc(C(=O)Nc2cc(C(F)(F)F)ccc2Cl)cc1OC,48.9% (active)
21,COC(=O)c1ccccc1NC(=O)Nc1cccc(C)n1,1.31%
22,Cc1ccc(S(=O)(=O)Nc2nccs2)cc1[N+](=O)[O-],-3.62%
23,O=C1c2cccc([N+](=O)[O-])c2C(=O)N1c1ccccc1,1.03%

row,Structure (SMILES),inhibition
1,C/C(=N\NC(=O)c1nn(C)c(C)c1Br)c1cccc(NC(=O)c2ccc(F)cc2)c1,-3.49%
2,N#Cc1cccc(-n2nnnc2-c2ccc3c(c2)OCO3)c1,0.01%
3,O=C(O)CCSc1nc2ccccc2s1,13.3% (active)
4,Cc1cc(Cc2ccc(N)c(C)c2)ccc1N,-3.87%
5,Cc1ccc(Sc2ccc(/C=C3/C(=O)NN(c4ccccc4)C3=O)o2)cc1,4.6%
6,O=c1/c(=C/c2ccccc2)sc2nnc(-c3cccs3)n12,0.67%
7,Cn1nc(C(F)(F)F)c2cc(C(=O)O)sc21,0.57%
8,O=C(NCc1n[nH]c(=S)n1-c1ccc(F)cc1)c1ccco1,3.33%
9,O=c1[nH][nH]cc1C=Nc1ccccc1O,-0.91%
10,Clc1ccc(-c2nnc(-c3ccco3)nc2N2CCCCC2)cc1,-2.38%
11,CCOc1ccc(NC2CCN(C(C)=O)CC2)cc1,4.14%
12,Cc1nnc(SCC(=O)Nc2cc(-c3cc(C)c(C)cc3C)nn2-c2ccccc2)s1,-5.02%
13,Cc1cccc(Cn2c(N3CCc4ccccc4C3)nc3c2c(=O)[nH]c(=O)n3C)c1,2.16%
14,COc1ccc(OCCC(=O)OCC(=O)NCCC2=CCCCC2)cc1,-0.76%
15,CSCC[C@H](NC(=O)OC(C)(C)C)C(=O)N/N=C/c1ccc2nccnc2c1,-6.4%
16,COc1cc(/C=C2/SC(=Nc3ccc(O)cc3)NC2=O)cc(OC)c1O,7%
17,Cc1ccc(C(=O)/C=C\Nc2ccc(C)c(C)c2)cc1,-4.99%
18,CCOc1cc(CNCc2cccs2)ccc1OCC(=O)NC(C)(C)C,4.39%
19,O=C(O)C1Cc2ccccc2CN1C(=O)COc1ccc(Br)cc1 (configuration not stated),12.6%
20,NC(=O)c1c(NC(NC(=O)c2ccco2)C(=O)c2ccc(Cl)cc2)sc2c1CCCC2 (configuration not stated),2%
21,COc1ccc(NCN2C(=O)C3C4C=CC(C4)C3C2=O)cc1 (configuration not stated),0.26%
22,COc1cc(/C=C(\C#N)C(=O)NCC2CCCO2)ccc1OCC(=O)O (configuration not stated),-0.12%
23,O=C(NCc1ccco1)c1ccc2c(c1)C(=O)c1ccccc1-2,-0.25%

row,Structure (SMILES),inhibition
1,O=[N+]([O-])c1cccc(CSc2cccc[n+]2[O-])c1,6.55%
2,COc1cccc(OC)c1C(=O)NC(=S)NNC(=O)[C@H]1C[C@@H]1c1ccccc1,3.93%
3,O=C1NC(=Nc2ccc(O)cc2)S/C1=C\C=C\c1ccco1,3.62%
4,O=C1NC(=S)S/C1=C\c1ccc(SCc2ccccc2)o1,68.3% (active)
5,O=C1NC(=O)N(c2ccccc2)C(=O)/C1=C/c1ccoc1,-0.64%
6,CC12CCC(C/C1=N\OC(=O)c1ccc(F)cc1)C2(C)C (configuration not stated),1.74%
7,Cc1sc2nc(C3CCCCC3)nc(SCC(=O)N3CC(=O)Nc4ccccc43)c2c1C,-0.32%
8,O=C(NCc1ccc(C(=O)N2CCC3(CC2)OCCO3)cc1)c1cccc(Br)c1,1.96%
9,CC(=O)NC(CCS(C)(=O)=O)C(=O)Nc1ccccc1 (configuration not stated),2.39%
10,Cc1nc(S/C(=C/c2ccc(-c3ccc(C(=O)O)cc3)o2)C(=O)O)n[nH]1,11.3%
11,Cc1ccc(O)c(CO)n1,15% (active)
12,O=C(NCc1ccncc1)C(=O)C1C(=O)Nc2ccccc21 (configuration not stated),-1.35%
13,COCc1cc(C)nc(SCC(=O)Nc2cccc(C)c2C)c1C#N,3.01%
14,COc1ccc(NC2=NC3(CCCCC3)N=C(N)N2)cc1,26% (active)
15,Cc1nc2nc3c(cn2n1)C(=O)CC(c1ccccc1)C3 (configuration not stated),15% (active)
16,Cc1ccc(C(=O)N/C(=C\c2ccccc2)C(=O)NCc2cccnc2)cc1,-0.7%
17,Oc1ccc(Cl)cc1/C=N/c1nccs1,5.12%
18,O=C(O)C(c1ccccc1)C(c1ccccc1)c1ccccc1 (configuration not stated),2.54%
19,O=C(Nc1ccc(SC(F)F)cc1)c1ccc(F)cc1,2.04%
20,CCn1cc(CNCc2cn[nH]c2-c2cc3ccccc3o2)cn1,1.28%
21,COc1cc(/C=C2/CC/C(=C/c3ccc(O)c(OC)c3)C2=O)ccc1O,-0.98%
22,O=C(/C(=N/N=C/c1ccc(O)c(O)c1O)c1ccccc1)c1ccccc1,7.49%
23,O=C(CS(=O)(=O)Cc1ccccc1)Nc1ccccc1Cl,-1.63%
